The results in this text go back to PubChem BioAssay.

The nature of test [1]: resazurin metabolic signal in HepG2 cells – cell-based, resazurin fluorescence, 24 h, PK04 Diversity Set, profiling panel (AID 1172). The settings on record: HepG2 viability, higher = more signal.
A short description of test [2]: budding yeast growth changes without added modifier – OD600, strain BY4716, 24 h, basal condition, primary screen (AID 1173). Particulars: S. cerevisiae BY4716 growth, OD600, 24 h; higher = more signal, called active from +8 up or from −8 down.
Test [3] is described as follows: viability profiling in MM1S myeloma cells – cell-based, resazurin fluorescence, basal, 24 h, PK04 Diversity Set, profiling panel (AID 1174).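 Further: MM1S multiple myeloma cell line.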 The settings on record: higher = more signal, called active from +8 up or from −8 down. Background: Resazurin is reduced to fluorescent resorufin, in cell work by metabolically active cells.
Test [4] concerns the target Dihydroorotate dehydrogenase (quinone), mitochondrial (Plasmodium falciparum (isolate 3D7)) (UniProt Q08210). As to the kind of experiment: inhibition of P. falciparum DHODH – biochemical, C-terminal His tag, absorbance 600 nm, primary screen (AID 1175).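 Further: recombinant parasite enzyme with a five histidine tag at its C terminus.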 The settings on record: PfDHODH enzyme, DCIP absorbance 600 nm; higher = more signal, called active from +8 up or from −8 down.

Test [5] in a line: inhibition of PAO1 biofilm formation – strain PAO1, LB-PBS medium, absorbance 600 nm, primary screen (AID 1176). The settings on record: P. aeruginosa PAO1 growth/biofilm, A600, 12 h; higher = more signal.
Test [6] can be described thus: growth modulation of vineyard yeast isolate – strain RM11-1a, OD600, basal, 24 h, primary screen (AID 1177).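 Further: cultures grown under basal conditions with no added stressor.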 The settings on record: S. cerevisiae RM11-1a growth, OD600, 24 h; higher = more signal, called active from +8 up or from −8 down.
The nature of test [7]: growth of efflux-deficient E. coli DRC39 – strain DRC39, OD650, 24 h, E. coli filamentation inducers, primary screen (AID 1178).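 Further: growth measured as culture turbidity by optical density at 650 nm.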 Particulars: E. coli DRC39 acrAB, higher = more signal, called active from +8 up or from −8 down.
Test [8] is described as follows: growth of efflux-deficient E. coli DRC39 – strain DRC39, OD650, 48 h, E. coli filamentation inducers, primary screen (AID 1179).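 Further: screen aims at cell division blockers that make cells filament.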 The settings on record: E. coli DRC39 delta-acrAB growth, higher = more signal, called active from +8 up or from −8 down.
Test [9] in a line: viability profiling in RPMI8226 myeloma cells – cell-based, resazurin fluorescence, basal, 24 h, PK04 Diversity Set, profiling panel (AID 1180).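 Further: RPMI8826 multiple myeloma cell line at 5000 cells per well.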 The settings on record: higher = more signal.
The target of test [10] is E3 ubiquitin-protein ligase XIAP (Homo sapiens) (UniProt P98170). As to the kind of experiment: small molecules binding XIAP protein – biophysical, small-molecule microarray, fluorescence 635 nm, primary screen (AID 1181).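 Further: score merges 667 nm emission and signal to noise over triplicate slides.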 The settings on record: higher = more signal.
Chain of E3 ubiquitin-protein ligase XIAP (Homo sapiens) (P98170 whole entry, looked up, the tested form may be a part): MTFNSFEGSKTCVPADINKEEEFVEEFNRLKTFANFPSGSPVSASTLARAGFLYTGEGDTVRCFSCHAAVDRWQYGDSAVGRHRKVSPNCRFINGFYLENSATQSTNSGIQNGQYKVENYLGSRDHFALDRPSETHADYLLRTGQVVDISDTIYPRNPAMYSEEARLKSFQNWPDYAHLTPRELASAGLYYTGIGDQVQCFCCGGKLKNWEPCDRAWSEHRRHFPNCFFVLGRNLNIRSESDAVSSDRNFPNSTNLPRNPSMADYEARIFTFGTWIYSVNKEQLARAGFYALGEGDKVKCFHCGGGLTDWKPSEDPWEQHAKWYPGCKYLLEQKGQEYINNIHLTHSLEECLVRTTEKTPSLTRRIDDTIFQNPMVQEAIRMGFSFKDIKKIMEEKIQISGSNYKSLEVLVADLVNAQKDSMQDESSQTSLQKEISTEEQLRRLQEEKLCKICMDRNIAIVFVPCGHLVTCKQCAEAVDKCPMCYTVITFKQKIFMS
Test [11] deals with XIP peptide (Xip251-270) binding. As to the kind of experiment: XIP fragment 251-270 binding compounds – biochemical, small-molecule microarray, fluorescence 635/667 nm, 0.1 µg/mL protein, primary screen (AID 1182). Particulars: fluorescent protein binding, 635 nm, higher = more signal, called active from +8 up or from −8 down.
Another test concerns XIP peptide (Xip251-270). As to the kind of experiment: compounds binding XIP fragment 251-270 – biochemical, small-molecule microarray, fluorescence 635/667 nm, 0.5 µg/mL protein, primary screen (AID 1183). The settings on record: fluorescence 635 nm, higher = more signal.
The nature of test [12]: blood-stage malaria parasite viability loss – strain 3D7, DAPI fluorescence, 100 nL, primary screen (AID 1184).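 Further: parasites grown inside human red blood cells in medium with human serum.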 The settings on record: P. falciparum 3D7 growth, 3 d, higher = more signal.
The target in test [13] is Homeobox protein Hox-A13 (Mus musculus) (UniProt Q62424). As to the kind of experiment: disruptors of Hoxa13 oligonucleotide interaction – biochemical, fluorescence polarization, labeled oligonucleotide, primary screen (AID 1185). The settings on record: Hoxa13:DNA binding, 15 min, higher = more signal, called active from +8 up or from −8 down. On the technique in general: Fluorescence polarisation rises when a labelled molecule tumbles more slowly, as on binding a larger partner.
Chain of Homeobox protein Hox-A13 (Mus musculus) (Q62424 whole entry, looked up): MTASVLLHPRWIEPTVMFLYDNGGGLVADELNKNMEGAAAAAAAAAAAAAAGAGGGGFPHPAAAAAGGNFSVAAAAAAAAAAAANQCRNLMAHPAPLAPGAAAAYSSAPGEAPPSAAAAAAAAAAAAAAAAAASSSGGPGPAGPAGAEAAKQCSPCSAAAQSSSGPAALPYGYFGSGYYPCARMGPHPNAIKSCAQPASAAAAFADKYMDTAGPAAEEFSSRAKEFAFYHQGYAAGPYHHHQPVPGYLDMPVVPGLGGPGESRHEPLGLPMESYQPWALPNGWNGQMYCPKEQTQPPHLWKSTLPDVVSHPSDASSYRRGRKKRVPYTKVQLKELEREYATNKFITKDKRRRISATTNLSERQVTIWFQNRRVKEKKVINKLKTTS

Test [14] can be described thus: blockers of DNA damage checkpoint Chk1 activation – imaging, HeLa, hydroxyurea, phospho-Chk1 antibody, percent positive cells, primary screen (AID 1186). Particulars: hydroxyurea-induced phospho-Chk1 immunofluorescence imaging, higher = more signal.
Test [15] can be described thus: blockers of DNA damage checkpoint Chk1 activation – imaging, HeLa, hydroxyurea, phospho-Chk1 nuclear intensity, primary screen (AID 1187). Particulars: hydroxyurea-induced phospho-Chk1 immunofluorescence imaging, higher = more signal.

Values joined by “and” are separate entries in the source; they are usually repeats but may differ in a detail not shown here. Identical values can stand only once. Active and inactive are the calls of the source. Unless noted, how the calls were made is not given here.

Chain of Dihydroorotate dehydrogenase (quinone), mitochondrial (Plasmodium falciparum (isolate 3D7)) (Q08210 whole entry, looked up): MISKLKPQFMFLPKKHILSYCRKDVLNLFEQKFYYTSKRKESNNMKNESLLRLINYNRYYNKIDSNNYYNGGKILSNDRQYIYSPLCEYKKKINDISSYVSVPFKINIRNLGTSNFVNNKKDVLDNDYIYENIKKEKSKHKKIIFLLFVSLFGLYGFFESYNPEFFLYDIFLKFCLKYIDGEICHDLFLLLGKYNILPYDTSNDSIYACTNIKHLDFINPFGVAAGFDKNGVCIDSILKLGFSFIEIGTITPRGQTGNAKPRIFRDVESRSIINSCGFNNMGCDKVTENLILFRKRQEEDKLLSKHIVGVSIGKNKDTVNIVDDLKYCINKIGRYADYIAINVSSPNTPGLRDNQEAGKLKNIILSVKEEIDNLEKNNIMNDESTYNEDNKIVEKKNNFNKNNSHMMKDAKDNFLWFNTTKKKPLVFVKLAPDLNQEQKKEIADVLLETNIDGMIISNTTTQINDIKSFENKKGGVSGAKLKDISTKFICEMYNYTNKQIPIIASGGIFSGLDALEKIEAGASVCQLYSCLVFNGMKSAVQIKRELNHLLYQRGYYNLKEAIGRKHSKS

For `C=C[C@H](C)[C@@H](O)c1ccc(OCCO)cc1`, the z-score in test [1] is 0.0272 and -0.227; in test [2], -1.41 (inactive) and -2.08 (inactive); in test [3], -0.246 (inactive) and -0.5 (inactive); in test [5] it was 0.684 (inactive) and 0.486 (inactive); in test [6], -0.371 (inactive) and 0.526 (inactive); in [7], -0.748 (inactive) and 0.371 (inactive). The z-score in test [8] is -0.902 (inactive) and 0.418 (inactive); in test [9], 0.0577 and -0.603; in test [12], 0.394 and 0.709; in test [13] it was -1.51 (inactive) and -0.976 (inactive); in test [14] it was 0.845 (inactive) and -1.4 (inactive); in test [15], 0.121 (inactive) and -0.859 (inactive). For the same molecule, the composite z-score in test [4] is 0.14 (inactive) and -0.263 (inactive); in test [10] it was 0.074 and 0.18; in test [11] it was -0.301 (inactive) and -0.375 (inactive); in the test on XIP peptide (Xip251-270), 0.112 and 0.861.

Turning to `CC(C)=NOC[C@@H](O)COCc1ccco1`, the z-score in test [1] is -0.907; in [2], 0.14 (inactive); in [3] it was -1.09 (inactive); in test [5], -0.324 (inactive); in test [6], 0.534 (inactive); in test [7], 0.745 (inactive). Besides, the z-score in test [8] is 0.41 (inactive); in test [9] it was -1.11; in test [12], 0.814; in [13] it was -1.15 (inactive). For the same molecule, the composite z-score is 0.102 (inactive) in test [4], 0.0576 in test [10], -0.651 (inactive) in test [11] and 0.258 with XIP peptide (Xip251-270).

Turning to `CCN1C(=O)[C@H]2[C@H]3[C@H](O)[C@H](O)CC(=NOC[C@@H](O)COCc4ccco4)[C@@H]3CC[C@H]2C1=O`, the z-score in [1] is -0.113 and -1.03; in test [2], 1.31 (inactive) and 0.252 (inactive); in [3], -0.413 (inactive) and -0.696 (inactive); in test [5], -0.601 (inactive) and -0.385 (inactive); in test [6] it was 0.567 (inactive) and 0.24 (inactive); in test [7] it was -0.357 (inactive) and -1.05 (inactive). For the same molecule, the z-score in test [8] was -0.463 (inactive) and -0.657 (inactive); in test [9], -0.575 and -0.287; in [12], 0.0479 and -0.919; in test [13] it was -0.849 (inactive) and -2.85 (inactive). The composite z-score was 0.489 (inactive) and 0.529 (inactive) in test [4]; -0.0666 and -0.121 in test [10]; -0.24 (inactive) and 1.01 (inactive) in [11]; 0.232 and 0.595 in the test on XIP peptide (Xip251-270).

Take `COC(=O)C1=C(C)N(Cc2ccccc2)C2=C3C(=O)N(c4ccccc4)C(=O)[C@@H]3[C@@](O)(C(=O)OC)C(=O)N2[C@@H]1c1ccccc1`: the z-score in test [1] was 0.941 and 0.879; in [2] it was -1.31 (inactive) and -2.61 (inactive); in [3] it was 0.463 (inactive) and 1.02 (inactive); in [5] it was -0.847 (inactive); in test [6], -0.305 (inactive) and -1.62 (inactive); in test [7], 0.284 (inactive) and 1.07 (inactive). Besides, the z-score in test [8] was -0.23 (inactive) and 1.2 (inactive); in [9] it was 0.698 and 0.334; in test [12] it was -0.441 and 0.347; in test [13], -3.12 (inactive) and -0.385 (inactive). Besides, the composite z-score was -0.0764 (inactive) and -0.563 (inactive) in [4]; 0.122 and 0.0178 in [10]; 0.357 (inactive) and 0.908 (inactive) in [11]; 0.673 and 0.243 in the test with XIP peptide (Xip251-270).

`Cc1ccc(S(=O)(=O)N[C@@H]2COC(=O)CC=C[C@@H](C)[C@@H]3C=C[C@H](O)[C@@H](COC(=O)CC=C[C@H]2C)O3)cc1`: the z-score in test [1] was -0.29 and 0.458; in test [2] it was -0.595 (inactive) and 0.228 (inactive); in test [3], -0.0856 (inactive) and 0.441 (inactive); in test [5], -0.212 (inactive) and -0.0781 (inactive); in test [6], -0.169 (inactive) and -0.14 (inactive); in test [7], 0.245 (inactive) and -1.15 (inactive). For the same molecule, the z-score in test [8] is 0.0957 (inactive) and -0.599 (inactive); in test [9], -0.541 and 0.341; in [12], 1.03 and -1.19; in [13], -1.86 (inactive) and -1.1 (inactive). Further, the composite z-score in [4] was 0.178 (inactive) and -4.95 (inactive); in [10], -0.138 and -0.124; in test [11] it was 0.061 (inactive) and -0.148 (inactive); with XIP peptide (Xip251-270) it was -0.179 and 0.167.

On to `COC(=O)[C@H](C)NC(=O)CCC1CC(OC(=O)NCCc2ccc(F)cc2)CC2(CCCC(COC(=O)NCCCN3CCCC3=O)O2)O1` (stereo not given in full), for which the z-score in test [1] is -0.704; in test [2], -0.343 (inactive); in test [3], 0.951 (inactive); in test [5], -0.977 (inactive); in [6], 0.492 (inactive); in test [7], -0.441 (inactive). Besides, the z-score was -0.367 (inactive) in test [8], 0.315 in test [9], -1.9 in test [12] and -4.1 (inactive) in test [13]. Also, the composite z-score is 0.322 (inactive) in test [4], -0.283 in test [10], 0.348 (inactive) in test [11] and 0.683 in the test on XIP peptide (Xip251-270).

As to `C[C@@H]1CC[C@H]2C(=O)NC[C@@H](O)CN2[C@H]1c1ccc(Br)cc1`, the z-score in [1] is -0.278 and -0.27; in test [2], -0.228 (inactive) and -0.64 (inactive); in [3] it was -0.503 (inactive) and 0.138 (inactive); in test [5], 0.684 (inactive) and -0.27 (inactive); in [6] it was -0.154 (inactive) and 0.502 (inactive); in [7], 0.514 (inactive) and 0.669 (inactive). Further, the z-score in test [8] is -0.882 (inactive) and 0.26 (inactive); in test [9], -0.149 and 0.435; in test [12] it was -0.601 and 0.863; in test [13], -2.22 (inactive) and -1.74 (inactive). Moreover, the composite z-score in [4] is -0.679 (inactive) and 0.382 (inactive); in test [10], -0.0238 and -0.102; in [11], 0.21 (inactive) and 0.567 (inactive); with XIP peptide (Xip251-270), 0.22 and 0.889.
